Screening results (PubChem)
Beta apoptosis = blocks beta cell apoptosis. INS-1E cytokine-induced death, ATP luminescence, 48 h; percent of positive-control rescue, neutral wells zero. 0.8% of 300,000 active. protection from apoptosis, % (concentration not given with the values). AID 435005;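 active = Every replicate reaches about 75%, or at least half do and their mean reaches it too, limit read from the data; inconclusive = At least half of replicates reach the limit but their mean does not; inactive = Under half of replicates reach the limit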;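 note: 0% = cytokine-treated negative control wells and 100% = positive control rescue; higher means more ATP so stronger rescue from cytokine killing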
CSC inhib = blocks cancer stem cells; cancer stem cell-like cells viability, luminescence; inhibition, % at 7.5 µM; 1.1% of 300,000 active; in the data active = inhibition above about 75%; inconclusive = no clear call, values can overlap the other calls; tested in HMLE shEcad cells
MPTP block = permeability transition pore inhibition. AID 602449. 1.4% of 360,000 active. inhibition, % at 10 µM. isolated mouse mitochondria, Ca2+ swelling absorbance, 30 min;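 active = inhibition of 50% or more, scaled per plate between neutral and stimulator controls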;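 note: 0% = DMSO wells given calcium and 100% = 1 mM EGTA wells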
Calb FLC = C. albicans growth modulation with fluconazole; 0.57% of 300,000 active; growth inhibition, % (test concentration not listed); C. albicans CaCi-2 (fluconazole-resistant clinical isolate) + fluconazole, Alamar Blue growth, 48 h;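 active = growth inhibition above about 58% in most replicates, limit read from the data, passing the limit was not always enough; inconclusive = exactly half the replicates above a set limit; inactive = most replicates below a set limit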;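 note: all wells also contain fluconazole at 8 µg/ml as a sub-toxic cotreatment; 0% = median of DMSO wells and 100% = median of geldanamycin control wells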
Mdm2-MdmX inh = disrupts the human Mdm2-MdmX interaction; inhibition, % at 8 µM; 3% of 330,000 active; SaOS-2 split-luciferase Mdm2/MdmX complementation, luminescence; AID 485346; O15151+Q00987;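 active = inhibition of at least 50% at 8 µM in the primary screen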
Target sequence (O15151 whole entry, looked up): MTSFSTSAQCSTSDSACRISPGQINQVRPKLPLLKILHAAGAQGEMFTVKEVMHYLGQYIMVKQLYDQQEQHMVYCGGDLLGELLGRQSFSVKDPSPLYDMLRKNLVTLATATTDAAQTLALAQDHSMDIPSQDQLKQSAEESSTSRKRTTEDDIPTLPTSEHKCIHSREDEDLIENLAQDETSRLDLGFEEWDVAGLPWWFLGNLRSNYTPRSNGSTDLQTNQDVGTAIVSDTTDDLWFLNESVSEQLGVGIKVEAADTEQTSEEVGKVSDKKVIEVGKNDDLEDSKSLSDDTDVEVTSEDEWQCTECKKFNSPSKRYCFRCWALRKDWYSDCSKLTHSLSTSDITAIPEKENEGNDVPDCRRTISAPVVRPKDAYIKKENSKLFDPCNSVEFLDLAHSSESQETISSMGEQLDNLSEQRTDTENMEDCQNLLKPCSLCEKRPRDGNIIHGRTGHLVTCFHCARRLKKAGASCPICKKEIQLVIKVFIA
Target sequence (Q00987 whole entry, looked up): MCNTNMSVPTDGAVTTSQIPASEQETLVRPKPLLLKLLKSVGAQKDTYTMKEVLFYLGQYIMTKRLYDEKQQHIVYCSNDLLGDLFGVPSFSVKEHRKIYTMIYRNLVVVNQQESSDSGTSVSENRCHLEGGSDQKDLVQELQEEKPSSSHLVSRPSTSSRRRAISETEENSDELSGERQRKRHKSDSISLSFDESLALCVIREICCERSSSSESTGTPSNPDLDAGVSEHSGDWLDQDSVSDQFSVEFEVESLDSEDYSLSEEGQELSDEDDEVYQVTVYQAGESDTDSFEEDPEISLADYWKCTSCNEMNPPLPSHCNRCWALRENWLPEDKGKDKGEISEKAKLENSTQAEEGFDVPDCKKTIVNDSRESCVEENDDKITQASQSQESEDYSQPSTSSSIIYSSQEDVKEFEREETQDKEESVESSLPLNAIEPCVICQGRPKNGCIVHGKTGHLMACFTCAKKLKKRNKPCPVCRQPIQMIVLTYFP
SKKanGAS inh = SKKanGAS growth inhibition; S. pyogenes SKKanGAS, kanamycin growth, BacTiter-Glo, 6 h; inhibition, % at 7.5 µM; 1.3% of 300,000 active;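 active = mean replicate score, as percent of positive control median, at least 50; inconclusive = mean below 50 but one replicate at or above 50; inactive = mean and every replicate below 50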;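 note: strain carries kanamycin resistance gene driven by streptokinase promoter and grows in 40 µg/ml kanamycin; loss of luminescence reflects streptokinase promoter inhibition or plain growth inhibition; 0% = median of DMSO wells and 100% = positive control at its reference dose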
Starred values were filed as active, the others as inactive; ? = inconclusive; · = no result given. Only some compounds are listed: those with a hit (about 5.4% of all), similar ones and a draw of the others.

SMILES	Beta apoptosis	CSC inhib	MPTP block	Calb FLC	Mdm2-MdmX inh	SKKanGAS inh
Cc1ccc(C(=O)NC(=S)NCc2ccccc2)cc1	·	4.6	-1.0	-13.2	18.8	-1.2
Cc1cccc(-c2oc3ccccc3c2C#CCCCCO)c1	-1.4	100.9*	1.0	-18.4	30.2	75.7*
Clc1ccc(N/N=C/c2cccnc2)cc1	-2.9	84.6*	3.3	0.7	-3.1	-4.1
O=C1C(Nc2ccccc2)=C/C(=N/S(=O)(=O)c2cccs2)c2ccccc21	105.2*	112.5*	10.1	60.0	·	96.6*
CCOC(=O)c1ccc(Nc2nc(C)nc3c2nnn3Cc2ccccc2)cc1	·	8.3	0.7	7.0	13.0	53.0*
O=[N+]([O-])c1ccc(O)c(P(=O)(c2ccccc2)c2ccccc2)c1	-5.7	11.5	1.1	99.8*	19.6	-0.9
O=C(NCc1cccs1)c1cc(S(=O)(=O)N2CCOCC2)c(Cl)cc1Cl	0.3	-4.7	-1.2	5.5	3.5	2.5
O=C(c1c(F)cccc1F)N1CCCC1	1.3	-15.4	-0.8	-19.4	-2.4	-3.4
O=C(CSCc1cccc(Br)c1)N/N=C/c1ccc2c(c1)OCO2	-1.1	100.3*	4.8	-10.9	29.4	9.1
CC(C)C(=O)Nc1cccc(COc2ccc(CN(Cc3ccccc3)C(=O)OC(C)(C)C)cc2)c1	·	·	3.0	·	·	·
CSc1ccc(NS(=O)(=O)c2ccc(-n3cnnn3)cc2)cc1	0.8	-6.7	0.7	-3.4	18.8	2.4
O=C(CSc1nnc(CNC(=O)c2ccc(F)cc2)o1)NCc1ccccc1Cl	·	-5.4	-0.8	-2.4	6.5	50.5*
Cc1onc(-c2ccccc2)c1C(=O)NC(=S)NNC(=O)c1ccc(O)cc1	23.4	18.5	-14.6	3.7	0.1	105.8*
CCOC(=O)c1c(NC(=O)Cc2cccs2)sc(C(=O)NC2CCCC2)c1C	7.7	12.3	-3.2	-0.2	28.1	-2.0
COc1cc(/C=C2\C(=O)ON=C2c2ccc(Cl)cc2)ccc1O	-36.2	87.1*	·	1.1	34.7	-2.7
O=S(=O)(Nc1ccccc1Cl)c1ccc(NS(=O)(=O)c2cccs2)cc1	-6.0	-2.9	-3.0	9.2	24.8	4.1
COc1ccc(C(=O)NNC(=S)NC(=O)c2cccnc2)cc1	8.1	10.8	-4.4	28.0	14.8	14.9
Cc1occc1C(=O)N/N=C/c1ccc(-c2ccccc2)cc1	49.9	-5.2	-0.6	-7.1	-124.1	55.2*
CSc1ccccc1OCc1cc(C(=O)NCC(C)(C)N2CCOCC2)no1	-2.7	12.5	-0.6	-4.0	1.8	2.9
O=C(CCc1ccccc1)Nc1cc(C(F)(F)F)ccc1Cl	6.6	-1.2	0.0	5.1	18.0	0.8
C=CCn1c(SC(C)CC)nc(O)cc1=O (configuration not stated)	-2.6	-1.3	-1.2	-3.3	11.9	52.0*
COc1cc(OC)cc(-c2sc3ccc(OC)cc3c2-c2ccc(O)cc2)c1	1.9	136.1*	0.3	·	20.2	·
O=C(Cc1ccc(Cl)cc1)N1CCN(C(=O)c2ccco2)CC1	-1.7	-9.1	-2.0	8.4	-0.6	1.2
CS(=O)(=O)c1ccc([C@@H](O)[C@@H](CO)NC(=O)C(Cl)Cl)cc1	21.8	-16.0	-0.9	17.4	12.7	107.9*
Clc1ccc(-c2cc(-c3nnc4n3CCCCC4)c3ccccc3n2)cc1	99.5*	11.5	0.0	19.4	1.5	1.0
SMILES	Beta apoptosis	CSC inhib	MPTP block	Calb FLC	Mdm2-MdmX inh	SKKanGAS inh
O=C1C=C(Nc2ccccc2)C(=O)c2ccccc21	83.5*	51.5	1.3	-1.8	-70.2	12.1
COCOc1ccc(/C=C/C(=O)c2c(OCOC)cc(OCOC)c(CC=C(C)C)c2O)cc1OCOC	-2.6	-5.1	3.9	-7.9	32.0	13.0
O=C(O)C1=C[C@@H](C2CCCCC2)C[C@@H](OCCCCO)O1	2.9	-3.2	-0.3	-13.6	-29.6	7.0
CCOC1=C2[C@@H](CN(S(=O)(=O)c3ccc(C)cc3)[C@H]2c2cccc3ccccc23)[C@H]2C(=O)N(Cc3ccccc3)C(=O)[C@H]2C1	·	·	1.3	·	·	·
COc1cccc(NC(=O)Cn2nnc(C(=O)Nc3ccccc3)c2N)c1	6.0	-2.4	0.4	5.0	-17.3	1.3
COC(=O)C[C@H]1C[C@@H]2c3cc(NC(=O)NC4CCCC4)ccc3O[C@@H]2[C@@H](CO)O1	·	·	0.1	·	·	·
C=CCSc1n[nH]c(-c2ccc(OCCC)cc2)n1	0.6	28.8	40.8	111.6*	-110.5	-16.1
CCS(=O)(=O)n1c(Cc2cccs2)nc2ccccc21	-12.1	-7.7	-1.2	0.7	11.9	6.0
Cc1cccc(NC(=O)c2ccc(S(=O)(=O)N3CCOCC3)cc2)c1C	2.4	2.1	-0.7	-4.4	2.4	3.3
Cc1ccc(S(=O)(=O)N(C)c2c(C)ccc(S(N)(=O)=O)c2C)cc1	-4.5	6.3	-0.8	-13.8	-30.5	0.9
CCN1CCN(C2=C(NS(=O)(=O)c3ccccc3)C(=O)c3ccccc3C2=O)CC1	81.7*	-14.3	1.4	39.1	37.0	3.1
COCc1cc(C)nc(NCCc2ccccc2)c1C#N	-0.4	-12.6	-5.5	-15.2	21.3	0.3
O=C(Nc1nc(N2C(=O)c3ccccc3C2=O)n(-c2ccccc2)n1)c1ccc(Cl)cc1	3.2	9.1	13.9	-5.9	2.1	56.3*
Oc1ccc(/C=C/c2ccc3cccc(O)c3n2)cc1Br	13.1	92.7*	5.0	11.6	-1.1	89.2*
COc1cc(NC(=O)c2ccc(C(=O)c3ccccc3)cc2)cc(OC)c1OC	·	14.9	-1.3	3.2	20.9	-4.1
Cc1cc(C)c(C)c(S(=O)(=O)ON2C(=O)c3ccccc3C2=O)c1C	·	·	3.1	101.2*	12.4	-7.1
Cc1ccc(O)c(CNc2cccc3cccnc23)c1	102.4*	20.3	-0.8	0.9	11.3	8.1
CCOC(=O)/C(=C\c1ccc(Cl)cc1)c1nc2sc(C)c(C)c2c(=O)[nH]1	-26.0	117.7*	1.5	30.2	37.5	42.7
CN1CCC(OC(=O)c2cccc(Cl)c2)CC1	-10.1	117.3*	-0.5	-3.5	-0.1	-2.4
CCOC(=O)C(=O)N/N=C(/c1ccccc1)c1ccc(OC)cc1	-0.8	-6.9	2.4	-1.3	21.0	4.6
O=C(Oc1ccc(Cl)c2cccnc12)c1cccc([N+](=O)[O-])c1	2.1	107.8*	-0.8	85.0*	-0.7	26.9
O=C(COc1ccc(F)cc1Cl)Nc1cccc(S(=O)(=O)N2CCCC2)c1	·	·	-0.1	·	-29.2	·
CNC(=O)COc1ccccc1C(=O)Nc1ccc2c(c1)oc1ccccc12	7.2	4.0	12.1	26.0	12.3	1.1
Nc1nnc(SCc2coc(-c3ccc(Cl)cc3)n2)s1	-2.2	3.4	-4.4	2.3	-15.2	-7.8
O=C(Nc1ccncc1)c1c(F)c(F)c(F)c(F)c1F	-4.5	1.7	1.5	5.1	19.6	-2.4
